Test results taken from the supplement of paper PMC3334620.
In all, about 33,000 sequences were measured (“E-score (-0.5 to 0.5)”: median about -8e-05, highest 2% from about 0.23 on). Shown is part of a subset that was picked to be rich in the highest values.

Molecular target: T1, Nrg2 (UniProt P38082)
T1 sequence: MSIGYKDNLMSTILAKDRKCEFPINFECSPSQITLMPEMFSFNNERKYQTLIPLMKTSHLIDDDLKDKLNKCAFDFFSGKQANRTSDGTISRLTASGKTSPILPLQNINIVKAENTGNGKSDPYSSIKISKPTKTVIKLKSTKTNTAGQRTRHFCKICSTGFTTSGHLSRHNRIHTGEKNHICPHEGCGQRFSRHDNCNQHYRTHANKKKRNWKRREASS
Assay: PBM E-score (8-mer binding enrichment) (E-score (-0.5 to 0.5)); higher = stronger / more preferred TF binding
Conditions: protein concentration: 100 nM; construct: GST-full length
Outline: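 Bound GST-tagged yeast transcription factors, applied at about 100-200 nM to double-stranded universal all-10-mer Agilent arrays, were detected with fluorescent anti-GST. Scans were normalised with masliner. A modified Wilcoxon-Mann-Whitney statistic, the E-score, was assigned to each ungapped eight-base word pooled with its reverse complement by the Universal PBM Analysis Suite.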

Sequence | PBM E-score
TCTTTGAA | -0.105
CGGCCATA | -0.123
ACTCTTTA | -0.0446
AAACAATT | 0.137
CAAGAACC | 0.172
AGGGGACC | 0.225
ATCTTGCG | -0.0421
AATCGATA | 0.158
TAAGCAAA | 0.0437
ACACTGCT | -0.0746
AGGGTGCG | 0.0103
ATCTAGAA | -0.0175
ATTTCGCA | 0.274
ACTCTGCC | -0.142
GCGCGCGA | 0.251
AGCACAAC | 0.0937
ACGCTAGG | -0.266
CTTTGGAA | -0.152
AACGCGCA | 0.0385
GATAAAAA | -0.00426
GAAGGACA | -0.00553
GTACGAGA | 0.0861
CAGTGAAA | 0.0943

Sequence | PBM E-score
ATTCGTTA | 0.165
ACGTTGAC | -0.00444
CCCGCCAC | 0.269
AATAGTTG | 0.248
ACCCTGTA | 0.347
AAGACCCG | 0.0509
GCAATACA | 0.298
CGCGCGGA | 0.227
ACACTCTC | 0.104
AGCCTGAT | -0.168
ACCCAGGG | 0.0967
AATATAAT | 0.0957
AGAAGCCC | -0.0779
AACAATAT | 0.266
ATATATTA | 0.245
CATCGCGA | 0.127
AAGGACCT | 0.0061
CATTGACG | -0.0426
ATTATGAC | -0.0447
CCATTTAA | -0.00324
CCGCGCCC | -0.0342
AATCGAGT | 0.0016
CTTGCGCC | -0.0573

Sequence | PBM E-score
CAACCGCC | 0.0219
ATTTCGTA | 0.0258
ACGACCCG | 0.168
AAAAACCA | 0.112
CCAACGGG | 0.0593
ATTGAGAG | 0.0708
ATTCGACC | -0.0786
AAGACAAC | 0.235
AGTATTAA | 0.219
AGGCAAGG | -0.259
ACCCTGCT | 0.0589
TGCGGGAA | 0.125
CAAGGGAA | 0.0785
AGGAACGG | 0.0417
GCCGGACA | 0.0968
CACAGGGC | 0.179
ATATTATC | 0.0409
AGTTGATC | 0.137
TCGATACA | 0.243
CTCTTTTA | -0.0622
CCACCACG | 0.00854
GATAAGAA | 0.0876
AAGGGTTA | 0.076

Sequence | PBM E-score
AGAAAGTC | 0.037
ATTGTTAA | 0.0152
CTGCTTGA | -0.0823
GGGCGCCC | 0.282
CCCCTGAC | 0.235
TATATAAA | 0.2
AGGGACTC | -0.0325
ACCCCGGG | -0.056
CCATGCAG | 0.155
CATGCAAA | 0.246
GACCCTGA | 0.389
CTACTATA | 0.143
ATATTATA | 0.0282
CGTCTTGC | 0.0795
AAGCGATT | -0.0219
CTTGATGC | -0.0811
CAGGGCCC | 0.42
ATTTTCCG | 0.249
CCGCCAAC | -0.126
CTGGAATC | -0.164
GAGTCTCC | -0.178
GGGAACCA | -0.231
AGGTTCAG | 0.0524

Sequence | PBM E-score
CAGGGTTC | 0.387
GTCCTGGA | -0.261
GGGCATAA | 0.109
GTTGCCAA | 0.0119
GGCCTAAC | 0.0899
CAATTATC | 0.289
GAGATACC | 0.127
GATCTCCA | 0.0533
ACCCGCGA | 0.174
ATGCGCAT | 0.368
AGTAAGGC | -0.036
GACCCTTA | 0.321
CTAAGAGA | -0.0214
GATATACA | 0.0803
GAAAAGTC | -0.0781
CTCATTTC | -0.0953
AACACTAC | 0.0505
ATTTCGGG | 0.037
GACAACCA | 0.122
